Assay results: the supplement of paper PMC10849652
Targets with a hit are over-represented here; the source holds about 8,800 in all. About 0.5% of all pairs of compound and target were hits. A number with no mark means an inactive call.

Legend:
Assay in all cases: log2 fold change, soluble protein after heating vs DMSO (PISA); higher = thermal stabilisation; K562 lysate, 10 uM; active = over 0.2 and 3.5 SD of the protein, either way, in both replicates (recomputed)
[1] = compound: NCC(=O)Nc1ccc(-n2nc(C(F)(F)F)cc2-c2ccc3c(ccc4ccccc43)c2)cc1
Summary of the method: (§1)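 Log-two fold change in thermal stability relative to solvent controls is reported from duplicates. For each sample, crude K562 extract from dounce-homogenised pellets in PBS pH 7.4 with 1 mM MgCl2, at 1 mg/mL protein, was treated with 10 μM compound for 30 min. Aliquots heated for 3 min across 48°C-58°C were pooled, brought to 0.5% NP-40 at 4°C and cleared at 21,000xg for 90 min. The supernatant was quantified by TMTpro 16plex LC-MS/MS with channel sums equalised.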

vorinostat = compound: O=C(CCCCCCC(=O)Nc1ccccc1)NO [vorinostat]
Summary of the method: as §1

silmitasertib = compound: O=C(O)c1ccc2c(c1)nc(Nc1cccc(Cl)c1)c1ccncc12 [silmitasertib]
Summary of the method: as §1

[2] = compound: O=C1NC(=O)C(c2cnc3ccccn23)=C1c1cn2c3c(cc(F)cc13)CN(C(=O)N1CCCCC1)CC2
Summary of the method: as §1

entospletinib = compound: c1cn2cc(-c3ccc4cn[nH]c4c3)nc(Nc3ccc(N4CCOCC4)cc3)c2n1 [entospletinib]
Summary of the method: as §1

RPL27 (UniProt P61353)
log2 fold change [1]: 0.014
log2 fold change (vorinostat): 0.129
log2 fold change (silmitasertib): 0.03
log2 fold change [2]: 0.013
log2 fold change (entospletinib): 0.009

RIOK3 (UniProt O14730)
log2 fold change [1]: -0.024
log2 fold change (vorinostat): -0.605 (active)
log2 fold change (silmitasertib): -0.017
log2 fold change [2]: -0.024
log2 fold change (entospletinib): -0.004

SAMHD1 (UniProt Q9Y3Z3)
log2 fold change [1]: -0.012
log2 fold change (vorinostat): -0.352 (active)
log2 fold change (silmitasertib): -0.002
log2 fold change [2]: 0.032
log2 fold change (entospletinib): 0.031

RASA2 (UniProt Q15283)
Sequence of UniProt Q15283 (Q15283 whole entry, looked up): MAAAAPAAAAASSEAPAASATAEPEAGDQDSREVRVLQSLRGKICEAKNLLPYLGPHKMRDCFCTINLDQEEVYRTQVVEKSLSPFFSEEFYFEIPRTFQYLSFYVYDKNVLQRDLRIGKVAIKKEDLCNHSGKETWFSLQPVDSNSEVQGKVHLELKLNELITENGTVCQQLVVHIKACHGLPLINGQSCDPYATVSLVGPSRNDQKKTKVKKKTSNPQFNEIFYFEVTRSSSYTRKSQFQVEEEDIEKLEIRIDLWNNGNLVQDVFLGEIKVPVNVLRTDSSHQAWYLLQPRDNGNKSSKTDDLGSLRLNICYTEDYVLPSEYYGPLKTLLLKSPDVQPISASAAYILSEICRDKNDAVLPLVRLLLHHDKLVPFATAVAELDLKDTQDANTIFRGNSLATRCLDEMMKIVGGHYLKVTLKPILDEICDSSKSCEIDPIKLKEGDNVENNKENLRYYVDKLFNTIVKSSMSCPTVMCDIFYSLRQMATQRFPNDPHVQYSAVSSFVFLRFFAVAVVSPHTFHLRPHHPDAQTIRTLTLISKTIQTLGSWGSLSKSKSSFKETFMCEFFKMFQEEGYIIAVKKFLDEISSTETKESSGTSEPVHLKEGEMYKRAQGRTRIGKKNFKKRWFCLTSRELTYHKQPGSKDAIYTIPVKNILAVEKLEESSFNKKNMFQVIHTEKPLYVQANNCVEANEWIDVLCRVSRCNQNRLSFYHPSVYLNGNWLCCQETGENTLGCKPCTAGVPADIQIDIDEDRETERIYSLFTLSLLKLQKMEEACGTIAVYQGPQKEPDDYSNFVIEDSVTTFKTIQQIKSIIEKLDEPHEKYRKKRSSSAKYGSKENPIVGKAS
log2 fold change [1]: -0.007
log2 fold change (vorinostat): -0.275 (active)
log2 fold change (silmitasertib): 0.021
log2 fold change [2]: -0.006
log2 fold change (entospletinib): 0.023

RBM42 (UniProt Q9BTD8)
log2 fold change [1]: 0.19
log2 fold change (vorinostat): -0.04
log2 fold change (silmitasertib): -0.031
log2 fold change [2]: 0.018
log2 fold change (entospletinib): -0.058

RMC1 (UniProt Q96DM3)
log2 fold change [1]: 0.008
log2 fold change (vorinostat): -0.391 (active)
log2 fold change (silmitasertib): 0.017
log2 fold change [2]: -0.013
log2 fold change (entospletinib): 0.037

RNF113A (UniProt O15541)
Sequence of UniProt O15541 (O15541 whole entry, looked up): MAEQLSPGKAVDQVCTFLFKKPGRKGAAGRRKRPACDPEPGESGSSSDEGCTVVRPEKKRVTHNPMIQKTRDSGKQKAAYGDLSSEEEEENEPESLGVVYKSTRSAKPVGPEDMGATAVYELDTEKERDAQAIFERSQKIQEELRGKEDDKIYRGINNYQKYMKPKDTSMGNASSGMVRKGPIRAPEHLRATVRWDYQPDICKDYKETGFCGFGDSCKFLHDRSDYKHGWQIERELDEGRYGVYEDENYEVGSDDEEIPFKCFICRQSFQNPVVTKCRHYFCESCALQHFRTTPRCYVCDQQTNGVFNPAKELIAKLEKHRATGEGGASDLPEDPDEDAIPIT
log2 fold change [1]: 0.009
log2 fold change (vorinostat): -0.02
log2 fold change (silmitasertib): -0.03
log2 fold change [2]: -0.004
log2 fold change (entospletinib): 0.02

RETSAT (UniProt Q6NUM9)
Sequence of UniProt Q6NUM9 (Q6NUM9 whole entry, looked up): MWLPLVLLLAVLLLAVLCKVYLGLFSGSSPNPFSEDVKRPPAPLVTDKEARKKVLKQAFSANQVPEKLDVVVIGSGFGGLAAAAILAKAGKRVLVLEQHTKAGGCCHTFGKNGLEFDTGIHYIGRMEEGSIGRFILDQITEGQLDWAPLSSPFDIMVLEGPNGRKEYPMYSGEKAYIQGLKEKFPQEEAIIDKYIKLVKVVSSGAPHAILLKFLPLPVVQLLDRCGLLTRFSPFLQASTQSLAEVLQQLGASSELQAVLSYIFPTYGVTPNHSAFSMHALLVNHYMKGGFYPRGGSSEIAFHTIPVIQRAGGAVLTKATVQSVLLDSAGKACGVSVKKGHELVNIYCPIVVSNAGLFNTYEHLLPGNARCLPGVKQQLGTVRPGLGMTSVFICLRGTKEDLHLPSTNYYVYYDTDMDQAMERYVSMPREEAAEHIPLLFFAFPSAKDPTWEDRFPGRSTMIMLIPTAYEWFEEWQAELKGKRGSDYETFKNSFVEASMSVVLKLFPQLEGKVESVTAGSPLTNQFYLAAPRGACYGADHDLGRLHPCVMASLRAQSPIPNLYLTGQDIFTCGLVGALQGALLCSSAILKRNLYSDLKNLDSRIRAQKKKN
log2 fold change [1]: -0.087
log2 fold change (vorinostat): 0.17
log2 fold change (silmitasertib): -0.016
log2 fold change [2]: 0.058
log2 fold change (entospletinib): 0.036

RIC1 (UniProt Q4ADV7)
log2 fold change [1]: -0.053
log2 fold change (vorinostat): -0.193
log2 fold change (silmitasertib): 0.057
log2 fold change [2]: -0.06
log2 fold change (entospletinib): 0.045

SERPINI1 (UniProt Q99574)
Sequence of UniProt Q99574 (Q99574 whole entry, looked up): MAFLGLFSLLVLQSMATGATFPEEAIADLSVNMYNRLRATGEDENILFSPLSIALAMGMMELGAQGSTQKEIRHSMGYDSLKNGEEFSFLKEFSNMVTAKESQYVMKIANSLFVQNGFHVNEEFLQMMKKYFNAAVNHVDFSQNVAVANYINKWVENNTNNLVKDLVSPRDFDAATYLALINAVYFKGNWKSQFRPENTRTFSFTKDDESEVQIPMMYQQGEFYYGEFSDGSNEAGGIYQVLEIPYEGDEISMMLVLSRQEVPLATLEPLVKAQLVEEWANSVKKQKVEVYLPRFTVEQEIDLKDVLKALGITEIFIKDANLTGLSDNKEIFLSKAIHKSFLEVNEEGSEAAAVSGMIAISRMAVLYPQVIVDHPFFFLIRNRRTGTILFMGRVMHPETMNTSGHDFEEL
log2 fold change [1]: -0.04
log2 fold change (vorinostat): 0.124
log2 fold change (silmitasertib): -0.021
log2 fold change [2]: -0.003
log2 fold change (entospletinib): -0.016

RBSN (UniProt Q9H1K0)
Sequence of UniProt Q9H1K0 (Q9H1K0 whole entry, looked up): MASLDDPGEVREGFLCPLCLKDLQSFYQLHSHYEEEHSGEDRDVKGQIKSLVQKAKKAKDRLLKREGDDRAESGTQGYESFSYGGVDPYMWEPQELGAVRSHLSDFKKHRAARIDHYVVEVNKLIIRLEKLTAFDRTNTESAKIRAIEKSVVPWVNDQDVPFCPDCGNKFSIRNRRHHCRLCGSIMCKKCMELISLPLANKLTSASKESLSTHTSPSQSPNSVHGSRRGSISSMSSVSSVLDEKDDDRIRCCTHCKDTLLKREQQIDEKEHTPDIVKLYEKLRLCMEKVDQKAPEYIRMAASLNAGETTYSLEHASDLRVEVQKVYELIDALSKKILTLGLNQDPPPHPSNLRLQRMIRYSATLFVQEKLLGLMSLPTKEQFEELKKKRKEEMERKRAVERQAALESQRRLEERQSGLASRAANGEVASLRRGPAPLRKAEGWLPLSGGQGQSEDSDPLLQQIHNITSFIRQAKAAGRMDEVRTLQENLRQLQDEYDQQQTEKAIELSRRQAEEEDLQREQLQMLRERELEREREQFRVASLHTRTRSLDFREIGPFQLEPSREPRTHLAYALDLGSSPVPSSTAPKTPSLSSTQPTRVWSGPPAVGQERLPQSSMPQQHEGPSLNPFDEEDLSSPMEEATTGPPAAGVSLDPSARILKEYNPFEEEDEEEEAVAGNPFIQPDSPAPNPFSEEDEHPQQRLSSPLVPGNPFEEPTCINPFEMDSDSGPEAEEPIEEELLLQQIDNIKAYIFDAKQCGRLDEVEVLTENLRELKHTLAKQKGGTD
log2 fold change [1]: 0.039
log2 fold change (vorinostat): 0.035
log2 fold change (silmitasertib): -0.032
log2 fold change [2]: -0.026
log2 fold change (entospletinib): -0.088

RAP1B (UniProt P61224)
Sequence of UniProt P61224 (P61224 whole entry, looked up): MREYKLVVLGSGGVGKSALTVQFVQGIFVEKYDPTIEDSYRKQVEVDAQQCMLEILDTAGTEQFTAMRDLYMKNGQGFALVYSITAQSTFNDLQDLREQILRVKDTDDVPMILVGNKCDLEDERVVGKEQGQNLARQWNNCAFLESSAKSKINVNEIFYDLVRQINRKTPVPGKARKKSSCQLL
log2 fold change [1]: 0.048
log2 fold change (vorinostat): 0.078
log2 fold change (silmitasertib): -0.036
log2 fold change [2]: -0.024
log2 fold change (entospletinib): -0.012

RAB1B (UniProt Q9H0U4)
Sequence of UniProt Q9H0U4 (Q9H0U4 whole entry, looked up): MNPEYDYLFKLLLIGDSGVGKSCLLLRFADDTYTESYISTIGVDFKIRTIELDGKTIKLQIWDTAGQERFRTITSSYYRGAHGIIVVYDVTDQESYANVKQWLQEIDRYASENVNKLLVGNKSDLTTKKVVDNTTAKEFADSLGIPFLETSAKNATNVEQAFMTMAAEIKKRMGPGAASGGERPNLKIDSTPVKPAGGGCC
log2 fold change [1]: 0.025
log2 fold change (vorinostat): 0.186
log2 fold change (silmitasertib): 0.007
log2 fold change [2]: -0.039
log2 fold change (entospletinib): -0.011

SEC13 isoform 3 (UniProt P55735)
Sequence of UniProt P55735 (P55735 whole entry, looked up): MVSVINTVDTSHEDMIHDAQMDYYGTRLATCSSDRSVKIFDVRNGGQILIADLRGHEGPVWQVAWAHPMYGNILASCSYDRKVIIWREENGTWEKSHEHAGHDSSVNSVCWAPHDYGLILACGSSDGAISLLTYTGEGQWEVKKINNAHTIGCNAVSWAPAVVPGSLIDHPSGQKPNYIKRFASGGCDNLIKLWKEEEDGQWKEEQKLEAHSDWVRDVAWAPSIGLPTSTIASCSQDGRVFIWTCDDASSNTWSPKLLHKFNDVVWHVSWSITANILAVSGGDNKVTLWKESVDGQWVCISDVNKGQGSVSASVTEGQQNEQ
log2 fold change [1]: -0.01
log2 fold change (vorinostat): -0.115
log2 fold change (silmitasertib): 0.021
log2 fold change [2]: -0.045
log2 fold change (entospletinib): -0.001

RCOR1 (UniProt Q9UKL0)
log2 fold change [1]: 0.034
log2 fold change (vorinostat): -0.184
log2 fold change (silmitasertib): -0.014
log2 fold change [2]: -0.011
log2 fold change (entospletinib): 0.009

RANBP2 (UniProt P49792)
log2 fold change [1]: -0.01
log2 fold change (vorinostat): -0.343 (active)
log2 fold change (silmitasertib): -0.004
log2 fold change [2]: 0.001
log2 fold change (entospletinib): -0.006

RPS26P11 (UniProt Q5JNZ5)
log2 fold change [1]: -0.026
log2 fold change (vorinostat): 0.114
log2 fold change (silmitasertib): 0.049
log2 fold change [2]: -0.113
log2 fold change (entospletinib): -0.035

RBBP7 isoform 2 (UniProt Q16576)
Sequence of UniProt Q16576 (Q16576 whole entry, looked up): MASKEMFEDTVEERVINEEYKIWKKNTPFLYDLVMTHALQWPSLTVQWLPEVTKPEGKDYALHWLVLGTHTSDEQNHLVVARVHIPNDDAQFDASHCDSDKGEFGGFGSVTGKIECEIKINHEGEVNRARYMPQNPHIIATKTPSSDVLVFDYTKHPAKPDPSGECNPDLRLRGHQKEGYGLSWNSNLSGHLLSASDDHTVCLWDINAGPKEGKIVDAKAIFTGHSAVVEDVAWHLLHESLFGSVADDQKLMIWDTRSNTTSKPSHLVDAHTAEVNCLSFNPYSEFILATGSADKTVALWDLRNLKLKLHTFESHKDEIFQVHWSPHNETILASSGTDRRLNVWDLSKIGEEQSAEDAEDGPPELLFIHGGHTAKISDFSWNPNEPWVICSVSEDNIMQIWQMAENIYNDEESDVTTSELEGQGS
log2 fold change [1]: -0.043
log2 fold change (vorinostat): 0.03
log2 fold change (silmitasertib): -0.012
log2 fold change [2]: -0.068
log2 fold change (entospletinib): 0.024

RBM22 (UniProt Q9NW64)
Sequence of UniProt Q9NW64 (Q9NW64 whole entry, looked up): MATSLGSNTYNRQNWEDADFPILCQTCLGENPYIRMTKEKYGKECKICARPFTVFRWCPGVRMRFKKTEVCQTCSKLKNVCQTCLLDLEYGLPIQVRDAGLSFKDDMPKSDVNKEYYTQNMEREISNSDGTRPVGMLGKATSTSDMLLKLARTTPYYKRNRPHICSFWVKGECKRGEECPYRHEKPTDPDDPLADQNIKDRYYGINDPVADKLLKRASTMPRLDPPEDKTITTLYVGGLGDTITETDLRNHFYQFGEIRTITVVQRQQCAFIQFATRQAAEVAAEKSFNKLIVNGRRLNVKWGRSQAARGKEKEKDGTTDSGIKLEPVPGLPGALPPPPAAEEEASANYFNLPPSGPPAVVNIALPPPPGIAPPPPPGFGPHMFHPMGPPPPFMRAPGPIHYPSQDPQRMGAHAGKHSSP
log2 fold change [1]: 0.024
log2 fold change (vorinostat): -0.23 (active)
log2 fold change (silmitasertib): 0
log2 fold change [2]: -0.053
log2 fold change (entospletinib): -0.023

RXRB isoform 3 (UniProt P28702)
log2 fold change [1]: 0.067
log2 fold change (vorinostat): -0.757 (active)
log2 fold change (silmitasertib): 0.168
log2 fold change [2]: 0.07
log2 fold change (entospletinib): 0.006

SCD (UniProt O00767)
Sequence of UniProt O00767 (O00767 whole entry, looked up): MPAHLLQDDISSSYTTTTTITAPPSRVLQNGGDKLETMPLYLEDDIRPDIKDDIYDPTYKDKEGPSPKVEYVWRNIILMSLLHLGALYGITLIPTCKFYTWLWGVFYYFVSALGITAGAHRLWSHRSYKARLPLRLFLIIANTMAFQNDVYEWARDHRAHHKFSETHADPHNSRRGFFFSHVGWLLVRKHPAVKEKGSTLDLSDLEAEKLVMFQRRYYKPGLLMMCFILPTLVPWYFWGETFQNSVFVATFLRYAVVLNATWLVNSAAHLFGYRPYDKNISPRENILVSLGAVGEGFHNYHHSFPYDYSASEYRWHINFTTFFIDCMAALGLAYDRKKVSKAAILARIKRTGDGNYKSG
log2 fold change [1]: -0.045
log2 fold change (vorinostat): 0.021
log2 fold change (silmitasertib): -0.057
log2 fold change [2]: -0.028
log2 fold change (entospletinib): 0.017

RPS6KB1 (UniProt P23443)
log2 fold change [1]: -0.049
log2 fold change (vorinostat): -0.319 (active)
log2 fold change (silmitasertib): 0.132
log2 fold change [2]: -0.017
log2 fold change (entospletinib): -0.005

SEC24D isoform 2 (UniProt O94855)
log2 fold change [1]: -0.017
log2 fold change (vorinostat): -0.251 (active)
log2 fold change (silmitasertib): 0.037
log2 fold change [2]: -0.013
log2 fold change (entospletinib): -0.003

REEP5 (UniProt Q00765)
log2 fold change [1]: -0.034
log2 fold change (vorinostat): 0.001
log2 fold change (silmitasertib): -0.025
log2 fold change [2]: 0.02
log2 fold change (entospletinib): 0.015
